± gives the standard deviation.
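Further: 1 nM active piRISC with 0.1 nM target library at 33 °C single turnover.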

One experiment deals with MILI (PIWIL2) piRISC loaded with L1MC piRNA (26 nt). Put plainly: pre-steady-state target cleavage rate (min^-1); guide: L1MC piRNA 5'p-UAACUAAAUACUAUGCAAGCUGUAGG; MIWI and MILI are mouse PIWI proteins and EfPiwi is from a freshwater sponge; tags in brackets are library labels; higher = faster piRNA-guided slicing of the target. The settings on record: auxiliary factor: 500 nM mouse GTSF1. In outline:
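A burst-and-steady-state fit was used to obtain the pre-steady-state cleavage rate. The input data were sequencing reads of uncleaved targets, normalised to depth and to weakly complementary targets, from a […] transcribed, DNA-blocked target RNA library mixed with 1 nM active affinity-purified piRISC holding one synthetic guide, with or without 500 nM GTSF1 partner protein, in HEPES–potassium acetate buffer at 33 °C for 0–8 or 0–960 min. Three trials were pooled and k3 was capped at 0.0001 min^-1.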
Turning to UCCUGGUACAGCUUGGCAUAGUAUUUAGUUA, the “pre-steady-state target cleavage rate” value was 0.4 ± 0.093.

Regarding “UCCUGGAUCAGCUUGCAUAGUAUUUAGUUC [g2:g22:cont:t1C]”, the “pre-steady-state target cleavage rate” value is 0.235 ± 0.016.

On to UCCUGGAUCAGCUUGAAUAGUAUUUAGUUA, for which the “pre-steady-state target cleavage rate” value was 0.247 ± 0.017.

Regarding UCCUGCUACAGCUUGACAUAGUAUUUAGUUA, the “pre-steady-state target cleavage rate” value was found to be 0.226 ± 0.018.

On to “UCCUGGAUGUCGAAGCAUAGUAUUUAGUUA [g2:g16:cont:t1A]”, for which the “pre-steady-state target cleavage rate” value amounted to 0.0359 ± 0.0067.

In the case of UCCUGCUUGAGCUUGCAUAGUAUUUAGUUA, the “pre-steady-state target cleavage rate” value stood at 0.22 ± 0.019.

For UCCUCCAACAGCUUGCAUAGUAUUUAGAUA, the “pre-steady-state target cleavage rate” value was found to be 0.192 ± 0.034.

Regarding UCCUGGAUGUCCUGCAUAGUAUUUAGUUA, the “pre-steady-state target cleavage rate” value came out at 0.094 ± 0.013.

As for UCCUGGAUGCGCUUGCAUAGUAUUUAGUUA, the “pre-steady-state target cleavage rate” value was 0.239 ± 0.016.

For UCCUGCAACAGCUUGCAUAGUAUUUAGUAA, the “pre-steady-state target cleavage rate” value was 0.333 ± 0.031.

Consider UCCUGCUACUCCUUGCAUAGUAUUUAGUUA, for which the “pre-steady-state target cleavage rate” value was determined as 0.262 ± 0.015.

In the case of UCCUGGAUGUCGUAGCAUAGUAUUUAGUUA, the “pre-steady-state target cleavage rate” value was 0.0554 ± 0.011.

On to UCCUGCUACAGCUUGCACAGUAUUUAGUUA, for which the “pre-steady-state target cleavage rate” value worked out at 0.157 ± 0.015.

UCCUCCUACAGCUUGGAUUGUAUUUAGUUA: the “pre-steady-state target cleavage rate” value stood at 0.165 ± 0.015.

As for UCCUGCUACAGCUUGCAUAGUAAUUAGUUA, the “pre-steady-state target cleavage rate” value worked out at 0.271 ± 0.028.

As for UCCUCCUACAGCUAGCAUAGUAUAUAGUUA, the “pre-steady-state target cleavage rate” value was 0.192 ± 0.03.

As for UCCUGGAACAGCAUGCAUAGUAUAUAGUUA, the “pre-steady-state target cleavage rate” value was determined as 0.247 ± 0.025.

As for UCCUGGAUCAGCUAGCAUAGUAUUAAGUUA, the “pre-steady-state target cleavage rate” value came to 0.247 ± 0.019.

Turning to UCCUGCUACAGCUAGCAUUGUAUUUAGUUA, the “pre-steady-state target cleavage rate” value is 0.225 ± 0.019.

For the sequence UCCUCGUACAGCUUGCAAAGUAUUUAGUUA, the “pre-steady-state target cleavage rate” value was determined as 0.149 ± 0.01.

In the case of UCCUGGAACAGCUUGGAUAGUAAUUAGUUA, the “pre-steady-state target cleavage rate” value was determined as 0.21 ± 0.025.

As to UCCUGGUACACCUAGCAUAGUAUUUAGUUA, the “pre-steady-state target cleavage rate” value came out at 0.201 ± 0.044.

With UCCUGGAUGUGCUUGCAUAGUAUUUAGGUUA, the “pre-steady-state target cleavage rate” value was found to be 0.102 ± 0.019.

Take UCCUCCUACAGCUUGCAUAGUAUUUACGUUA: the “pre-steady-state target cleavage rate” value was found to be 0.265 ± 0.029.

With UCCUCCUACACCUUGGAUAGUAUUUAGUUA, the “pre-steady-state target cleavage rate” value was 0.182 ± 0.026.

Regarding UCCUGGUACUGCUUGCUUAGUAUUUAGUUA, the “pre-steady-state target cleavage rate” value came out at 0.197 ± 0.015.

For UCCUGGAACAGCUUGCAUAGUGUUUAGUUA, the “pre-steady-state target cleavage rate” value was 0.146 ± 0.018.

Take UCCUGCUACAGCUUGCAUAGUUUUUAGUUA: the “pre-steady-state target cleavage rate” value is 0.0767 ± 0.014.

With UCCUGGUACAGAUUGCAUAGUAUUUAGUUA, the “pre-steady-state target cleavage rate” value was 0.257 ± 0.028.

In the case of UCCUGGAUGUGACUUGCAUAGUAUUUAGUUA, the “pre-steady-state target cleavage rate” value came out at 0.114 ± 0.019.

As to UCCUGCUAGAGCUUGCAUAGUAUUUUGUUA, the “pre-steady-state target cleavage rate” value was 0.172 ± 0.025.

With UCCUGGUUCAGCUUGCAUAGUAAUUAGUUA, the “pre-steady-state target cleavage rate” value was 0.235 ± 0.024.

Consider UCCUGGAUCAGCGUGCAUAGUAUUUAGUUA, for which the “pre-steady-state target cleavage rate” value worked out at 0.225 ± 0.015.

For the sequence UCCUCCUACUAGCUUGCAUAGUAUUUAGUUA, the “pre-steady-state target cleavage rate” value is 0.13 ± 0.013.

Turning to UCCUCCAACAGCUUGCAUAGUAUAUAGUUA, the “pre-steady-state target cleavage rate” value turned out to be 0.234 ± 0.027.

For the sequence UCCUGGAUCAGCUUGGCAUAGUAUUUAGUUA, the “pre-steady-state target cleavage rate” value was determined as 0.3 ± 0.061.

For the sequence UCCUGGUACAGCUUGCAUAGUAUUUAGAUUA, the “pre-steady-state target cleavage rate” value amounted to 0.131 ± 0.04.

Take UCCUCCUACAGCUUGCAUAGUAUUUAGUCA: the “pre-steady-state target cleavage rate” value was 0.303 ± 0.025.

Turning to UCCUCCUACAGCUUGCAUAGUGAUUUAGUUA, the “pre-steady-state target cleavage rate” value turned out to be 0.0192 ± 0.0061.

Turning to UCCUGGUACAGGUUGCAUUGUAUUUAGUUA, the “pre-steady-state target cleavage rate” value was 0.175 ± 0.023.

Still in this experiment, the particulars now being: auxiliary factor: none (no GTSF1).
Turning to UCCUGGUACAGCUUGGCAUAGUAUUUAGUUA, the “pre-steady-state target cleavage rate” value turned out to be 0.00473 ± 0.0036.

Consider “UCCUGGAUCAGCUUGCAUAGUAUUUAGUUC [g2:g22:cont:t1C]”, for which the “pre-steady-state target cleavage rate” value turned out to be 0.00817 ± 0.0026.

With UCCUGGAUCAGCUUGAAUAGUAUUUAGUUA, the “pre-steady-state target cleavage rate” value is 0.00991 ± 0.0026.

As for UCCUGCUACAGCUUGACAUAGUAUUUAGUUA, the “pre-steady-state target cleavage rate” value turned out to be 0.00448 ± 0.0026.

As for “UCCUGGAUGUCGAAGCAUAGUAUUUAGUUA [g2:g16:cont:t1A]”, the “pre-steady-state target cleavage rate” value came out at 0.00487 ± 0.0016.

For UCCUGCUUGAGCUUGCAUAGUAUUUAGUUA, the “pre-steady-state target cleavage rate” value was determined as 0.00599 ± 0.0022.

With UCCUCCAACAGCUUGCAUAGUAUUUAGAUA, the “pre-steady-state target cleavage rate” value amounted to 0.00442 ± 0.0025.

In the case of UCCUGGAUGUCCUGCAUAGUAUUUAGUUA, the “pre-steady-state target cleavage rate” value was found to be 0.00628 ± 0.0019.

On to UCCUGGAUGCGCUUGCAUAGUAUUUAGUUA, for which the “pre-steady-state target cleavage rate” value amounted to 0.0108 ± 0.0028.

UCCUGCAACAGCUUGCAUAGUAUUUAGUAA: the “pre-steady-state target cleavage rate” value is 0.00819 ± 0.0029.

For the sequence UCCUGCUACUCCUUGCAUAGUAUUUAGUUA, the “pre-steady-state target cleavage rate” value was determined as 0.0091 ± 0.0024.

In the case of UCCUGGAUGUCGUAGCAUAGUAUUUAGUUA, the “pre-steady-state target cleavage rate” value came out at 0.00344 ± 0.0024.

In the case of UCCUGCUACAGCUUGCACAGUAUUUAGUUA, the “pre-steady-state target cleavage rate” value was 0.00803 ± 0.0023.

Regarding UCCUCCUACAGCUUGGAUUGUAUUUAGUUA, the “pre-steady-state target cleavage rate” value was determined as 0.00457 ± 0.002.

Consider UCCUGCUACAGCUUGCAUAGUAAUUAGUUA, for which the “pre-steady-state target cleavage rate” value is 0.00539 ± 0.0023.

For the sequence UCCUCCUACAGCUAGCAUAGUAUAUAGUUA, the “pre-steady-state target cleavage rate” value worked out at 0.00339 ± 0.0026.

Regarding UCCUGGAACAGCAUGCAUAGUAUAUAGUUA, the “pre-steady-state target cleavage rate” value stood at 0.0058 ± 0.0025.

Consider UCCUGGAUCAGCUAGCAUAGUAUUAAGUUA, for which the “pre-steady-state target cleavage rate” value is 0.00556 ± 0.0019.

For UCCUGCUACAGCUAGCAUUGUAUUUAGUUA, the “pre-steady-state target cleavage rate” value is 0.007 ± 0.0024.

UCCUCGUACAGCUUGCAAAGUAUUUAGUUA: the “pre-steady-state target cleavage rate” value came to 0.00953 ± 0.0024.

Consider UCCUGGAACAGCUUGGAUAGUAAUUAGUUA, for which the “pre-steady-state target cleavage rate” value was found to be 0.00493 ± 0.0022.

In the case of UCCUGGUACACCUAGCAUAGUAUUUAGUUA, the “pre-steady-state target cleavage rate” value is 0.00696 ± 0.0032.

Consider UCCUGGAUGUGCUUGCAUAGUAUUUAGGUUA, for which the “pre-steady-state target cleavage rate” value was 0.00588 ± 0.0033.

Regarding UCCUCCUACAGCUUGCAUAGUAUUUACGUUA, the “pre-steady-state target cleavage rate” value was 0.00757 ± 0.0026.

Consider UCCUCCUACACCUUGGAUAGUAUUUAGUUA, for which the “pre-steady-state target cleavage rate” value amounted to 0.00508 ± 0.0023.

Turning to UCCUGGUACUGCUUGCUUAGUAUUUAGUUA, the “pre-steady-state target cleavage rate” value amounted to 0.0115 ± 0.0025.

As to UCCUGGAACAGCUUGCAUAGUGUUUAGUUA, the “pre-steady-state target cleavage rate” value came out at 0.00335 ± 0.0028.

UCCUGCUACAGCUUGCAUAGUUUUUAGUUA: the “pre-steady-state target cleavage rate” value turned out to be 0.00327 ± 0.0022.

For the sequence UCCUGGUACAGAUUGCAUAGUAUUUAGUUA, the “pre-steady-state target cleavage rate” value stood at 0.0104 ± 0.0044.

UCCUGGAUGUGACUUGCAUAGUAUUUAGUUA: the “pre-steady-state target cleavage rate” value turned out to be 0.00737 ± 0.0028.

On to UCCUGCUAGAGCUUGCAUAGUAUUUUGUUA, for which the “pre-steady-state target cleavage rate” value turned out to be 0.00521 ± 0.0022.

With UCCUGGUUCAGCUUGCAUAGUAAUUAGUUA, the “pre-steady-state target cleavage rate” value amounted to 0.00723 ± 0.0031.

Regarding UCCUGGAUCAGCGUGCAUAGUAUUUAGUUA, the “pre-steady-state target cleavage rate” value was 0.00697 ± 0.0035.

Consider UCCUCCUACUAGCUUGCAUAGUAUUUAGUUA, for which the “pre-steady-state target cleavage rate” value is 0.00589 ± 0.002.

In the case of UCCUCCAACAGCUUGCAUAGUAUAUAGUUA, the “pre-steady-state target cleavage rate” value came to 0.0056 ± 0.0022.

Consider UCCUGGAUCAGCUUGGCAUAGUAUUUAGUUA, for which the “pre-steady-state target cleavage rate” value came out at 0.00341 ± 0.0025.

As to UCCUGGUACAGCUUGCAUAGUAUUUAGAUUA, the “pre-steady-state target cleavage rate” value amounted to 0.00728 ± 0.0036.

As for UCCUCCUACAGCUUGCAUAGUAUUUAGUCA, the “pre-steady-state target cleavage rate” value was found to be 0.00856 ± 0.0028.

In the case of UCCUCCUACAGCUUGCAUAGUGAUUUAGUUA, the “pre-steady-state target cleavage rate” value turned out to be 0.00528 ± 0.0024.

Regarding UCCUGGUACAGGUUGCAUUGUAUUUAGUUA, the “pre-steady-state target cleavage rate” value came out at 0.0117 ± 0.0031.

Source of the values: the supplement of paper PMC10338343.
